Assay results reported in PubChem BioAssay (EPA / NIEHS).
Records with an inconclusive call do not appear. Active and inactive are the calls of the source. Rule for the calls: active = hit-call score of the fitted dose curve at least 0.9, where 1 is the maximum; inconclusive = response in the unintended direction; inactive = score below 0.9.

The molecules below were run against human RAR-related Orphan Receptor beta (RORb), RORB (gene 6096) (UniProt Q92753) (assay: ATG_RORb_TRANS: Attagene TRANS-FACTORIAL HepG2 Assay for human RAR-related Orphan Receptor beta (RORb) (AID 2283010)).
In short: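 Transfect HepG2 with multiple GAL4-UAS reporter transcription units; dose chemicals for 24 h; isolate RNA, reverse-transcribe and PCR-amplify reporter sequences; label, digest and resolve fragments by capillary electrophoresis; fit increases relative to DMSO.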

Sequence of human RAR-related Orphan Receptor beta (RORb), RORB (gene 6096) (Q92753 whole entry, looked up, the tested form may be a part): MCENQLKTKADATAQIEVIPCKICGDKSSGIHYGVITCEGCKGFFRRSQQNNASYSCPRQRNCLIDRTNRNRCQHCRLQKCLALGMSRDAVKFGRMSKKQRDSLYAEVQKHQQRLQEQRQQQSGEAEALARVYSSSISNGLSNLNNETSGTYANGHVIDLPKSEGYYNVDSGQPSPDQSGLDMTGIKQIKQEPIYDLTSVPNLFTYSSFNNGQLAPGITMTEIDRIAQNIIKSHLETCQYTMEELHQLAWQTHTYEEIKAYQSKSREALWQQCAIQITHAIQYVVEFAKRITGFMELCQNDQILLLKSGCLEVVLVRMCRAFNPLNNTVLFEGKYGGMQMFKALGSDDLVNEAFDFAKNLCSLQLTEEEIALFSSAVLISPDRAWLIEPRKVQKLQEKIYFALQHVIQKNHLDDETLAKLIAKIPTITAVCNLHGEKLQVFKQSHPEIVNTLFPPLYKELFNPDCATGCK

Row | SMILES | outcome
1 | Cc1cc(O)c2c(c1)C(=O)c1cc(O)cc(O)c1C2=O | inactive
2 | CC1=CC(C)C(C=O)C(C)C1 (configuration not stated) (tested in a mixture with another compound) | inactive
3 | C/C=C(\C)C(=O)OC/C=C(\C)CCC=C(C)C | inactive
4 | COc1cc(OC)c2ccc(=O)oc2c1 | inactive
5 | C=C1CC[C@H]2O[C@]2(C)CC[C@@H]2[C@@H]1CC2(C)C | inactive
6 | c1ccc(Cc2ccccc2)cc1 | inactive
7 | CCCCN(CCO)CCO | inactive
8 | CC(CCO)CC(C)(C)C (configuration not stated) | inactive
9 | CCCCCCCC1CCCC1=O (configuration not stated) | inactive
10 | C=C(C)C(N)=O | inactive
11 | CC/C=C\CCOC(=O)C(C)C | inactive
12 | CCCCOCCOCCO | inactive
13 | CC(=O)OCC=C(C)CCC=C(C)CCC=C(C)C | inactive
14 | CCOC(=O)C=Cc1ccccc1 | inactive
15 | CC1=CCC(C(C)(C)O)CC1 (configuration not stated) | inactive
16 | CCOC(=O)CCCCCCCCC(=O)OCC | inactive

Row | SMILES | outcome
17 | CC(C)N1C(=O)c2ccccc2C1=O | inactive
18 | CCCCN(CCCC)CCCCCCN(CCCC)CCCC | inactive
19 | O=S(=O)(O)c1cc(S(=O)(=O)O)c2c(N=Nc3ccccc3)c(O)ccc2c1 | inactive
20 | c1ccc(OCCOc2ccccc2)cc1 | inactive
21 | CC(C)COC(=O)c1ccccc1 | inactive
22 | O=C(OCc1ccccc1)c1ccccc1O | inactive
23 | CCn1cc(C(=O)O)c(=O)c2ccc(C)nc21 | inactive
24 | OC[C@H]1O[C@@H](O[C@H]2[C@H](O)[C@@H](O)[C@H](O)O[C@@H]2CO)[C@H](O)[C@@H](O)[C@H]1O | inactive
25 | CCCOC(=O)CC | inactive
26 | CC(C)C(=O)c1ccccc1 | inactive
27 | CC1=CC[C@@H](C(C)(C)O)CC1 | inactive
28 | CCCCCCCCOC(=O)c1ccc(O)cc1 | inactive
29 | CC(C)CCOC(=O)CC(C)C | inactive
30 | CC1=CC[C@@H]2C[C@H]1C2(C)C | inactive
31 | COc1ccccc1NC(=O)CC(C)=O | inactive
32 | C=COCC1CCC(COC=C)CC1 (configuration not stated) | inactive

The molecules below were run against human RAR-related Orphan Receptor gamma (RORg), RORC (gene 6097) (UniProt P51449) (assay: ATG_RORg_TRANS: Attagene TRANS-FACTORIAL HepG2 Assay for human RAR-related Orphan Receptor gamma (RORg) (AID 2283011)).
In short: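 Activity is scored as increase in GAL4-UAS reporter mRNA over DMSO, detected by fluorescent RT-PCR and capillary electrophoresis in HepG2 cells transiently expressing a RORg-Gal4 chimera, 24 h after dosing.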

Sequence of human RAR-related Orphan Receptor gamma (RORg), RORC (gene 6097) (P51449 whole entry, looked up, the tested form may be a part): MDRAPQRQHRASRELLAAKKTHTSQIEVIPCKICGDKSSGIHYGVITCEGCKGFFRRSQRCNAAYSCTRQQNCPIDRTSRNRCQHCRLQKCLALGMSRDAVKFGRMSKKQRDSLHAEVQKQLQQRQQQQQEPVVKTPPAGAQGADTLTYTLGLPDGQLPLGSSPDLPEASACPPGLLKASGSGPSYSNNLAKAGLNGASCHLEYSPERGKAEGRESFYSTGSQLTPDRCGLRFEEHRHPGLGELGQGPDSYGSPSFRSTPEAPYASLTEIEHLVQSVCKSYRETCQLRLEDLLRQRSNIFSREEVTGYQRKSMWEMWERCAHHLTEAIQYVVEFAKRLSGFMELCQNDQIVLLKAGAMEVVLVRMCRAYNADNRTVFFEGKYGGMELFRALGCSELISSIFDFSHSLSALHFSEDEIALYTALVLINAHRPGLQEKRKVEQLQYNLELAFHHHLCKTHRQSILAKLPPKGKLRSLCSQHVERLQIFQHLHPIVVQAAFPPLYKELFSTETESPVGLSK

Row | SMILES | outcome
33 | COc1ccc(OC)cc1 | inactive
34 | CCO[Si](CC)(OCC)OCC | inactive
35 | CC1(C)CC(=O)CC(C)(C)N1 | inactive
36 | C=CC(C)CCCC(C)(C)O (configuration not stated) | inactive
37 | CCCC1CCC(=O)CC1 | inactive
38 | CC(O)COCC(C)O (configuration not stated) | inactive
39 | O=C1OCc2ccccc21 | inactive
40 | CCCO | inactive

The molecules below were run against Retinoic acid receptor RXR-alpha (Homo sapiens) (UniProt P19793) (assay: ATG_RXRa_TRANS: Attagene TRANS-FACTORIAL HepG2 Assay for human Retinoid X Receptor alpha (RXRa) (AID 2283012)).
In short: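 Measures exogenous chimeric NR-GAL4 activity in transfected HepG2 liver cells after 24 h of dosing. Induced reporter mRNA was detected by RT-PCR with capillary electrophoresis, and gain of signal was analysed against DMSO.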

Sequence of Retinoic acid receptor RXR-alpha (Homo sapiens) (P19793 whole entry, looked up, the tested form may be a part): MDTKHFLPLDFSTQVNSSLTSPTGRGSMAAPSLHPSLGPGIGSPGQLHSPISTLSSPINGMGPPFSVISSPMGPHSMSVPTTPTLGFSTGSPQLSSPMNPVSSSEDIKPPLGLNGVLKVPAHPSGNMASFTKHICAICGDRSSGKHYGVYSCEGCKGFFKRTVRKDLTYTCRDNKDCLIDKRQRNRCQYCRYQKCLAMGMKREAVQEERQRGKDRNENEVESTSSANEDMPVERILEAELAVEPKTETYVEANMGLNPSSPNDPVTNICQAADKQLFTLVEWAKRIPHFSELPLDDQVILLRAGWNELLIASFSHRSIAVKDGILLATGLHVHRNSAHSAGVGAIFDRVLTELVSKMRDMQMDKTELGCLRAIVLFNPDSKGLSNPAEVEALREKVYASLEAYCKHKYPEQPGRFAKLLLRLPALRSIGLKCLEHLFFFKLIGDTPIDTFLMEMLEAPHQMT

Row | SMILES | outcome
41 | Cc1cc(O)c2c(c1)C(=O)c1cc(O)cc(O)c1C2=O | inactive
42 | CC1=CC(C)C(C=O)C(C)C1 (configuration not stated) (tested in a mixture with another compound) | inactive
43 | C=C1CC[C@H]2O[C@]2(C)CC[C@@H]2[C@@H]1CC2(C)C | inactive
44 | CCCCN(CCO)CCO | inactive
45 | CCCCCCCC1CCCC1=O (configuration not stated) | inactive
46 | CC(=O)OCC=C(C)CCC=C(C)CCC=C(C)C | inactive
47 | O=S(=O)(O)c1cc(S(=O)(=O)O)c2c(N=Nc3ccccc3)c(O)ccc2c1 | inactive
48 | C=CC(C)CCCC(C)(C)O (configuration not stated) | inactive
49 | O=C(OCc1ccccc1)c1ccccc1O | inactive
50 | OC[C@H]1O[C@@H](O[C@H]2[C@H](O)[C@@H](O)[C@H](O)O[C@@H]2CO)[C@H](O)[C@@H](O)[C@H]1O | inactive
51 | O=C1OCc2ccccc21 | inactive
52 | CC(C)CCOC(=O)CC(C)C | inactive
53 | COc1ccccc1NC(=O)CC(C)=O | inactive

These molecules were tested against human Retinoid X Receptor beta (RXRb), RXRB (gene 6257) (UniProt P28702) (assay: ATG_RXRb_TRANS: Attagene TRANS-FACTORIAL HepG2 Assay for human Retinoid X Receptor beta (RXRb) (AID 2283013)).
In short: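 Chimeric receptor-Gal4 activity was assessed in transiently transfected human HepG2 cells after 24 h exposure. Transcripts from GAL4-UAS reporters were quantified by fluorescent RT-PCR and capillary electrophoresis, with DMSO as negative control and baseline.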

Sequence of human Retinoid X Receptor beta (RXRb), RXRB (gene 6257) (P28702 whole entry, looked up, the tested form may be a part): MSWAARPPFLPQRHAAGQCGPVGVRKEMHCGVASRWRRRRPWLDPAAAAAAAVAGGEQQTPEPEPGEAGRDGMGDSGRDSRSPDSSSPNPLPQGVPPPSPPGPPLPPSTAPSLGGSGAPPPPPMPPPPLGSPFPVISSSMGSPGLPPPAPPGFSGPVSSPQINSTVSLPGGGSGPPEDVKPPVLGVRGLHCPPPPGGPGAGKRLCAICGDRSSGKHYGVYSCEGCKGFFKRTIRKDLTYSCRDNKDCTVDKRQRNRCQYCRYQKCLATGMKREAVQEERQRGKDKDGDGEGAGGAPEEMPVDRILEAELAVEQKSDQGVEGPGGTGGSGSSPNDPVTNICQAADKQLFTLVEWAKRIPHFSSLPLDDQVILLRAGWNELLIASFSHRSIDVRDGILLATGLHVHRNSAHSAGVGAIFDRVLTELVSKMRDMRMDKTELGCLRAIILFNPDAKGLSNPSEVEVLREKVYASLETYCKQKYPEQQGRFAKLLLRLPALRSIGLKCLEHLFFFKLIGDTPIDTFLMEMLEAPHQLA

Row | SMILES | AC50 | outcome
54 | C/C=C(\C)C(=O)OC/C=C(\C)CCC=C(C)C | 4.63 µM (active) | –
55 | COc1cc(OC)c2ccc(=O)oc2c1 | – | inactive
56 | C=C1CC[C@H]2O[C@]2(C)CC[C@@H]2[C@@H]1CC2(C)C | 100 µM (active) | –
57 | c1ccc(Cc2ccccc2)cc1 | – | inactive
58 | CC(CCO)CC(C)(C)C (configuration not stated) | – | inactive
59 | CCCCCCCC1CCCC1=O (configuration not stated) | – | inactive
60 | CC/C=C\CCOC(=O)C(C)C | – | inactive
61 | CC(=O)OCC=C(C)CCC=C(C)CCC=C(C)C | 9.14 µM (active) | –
62 | CCOC(=O)C=Cc1ccccc1 | – | inactive
63 | CCOC(=O)CCCCCCCCC(=O)OCC | – | inactive
64 | CC(C)N1C(=O)c2ccccc2C1=O | – | inactive
65 | O=C(OCc1ccccc1)c1ccccc1O | 50.1 µM (active) | –
66 | OC[C@H]1O[C@@H](O[C@H]2[C@H](O)[C@@H](O)[C@H](O)O[C@@H]2CO)[C@H](O)[C@@H](O)[C@H]1O | – | inactive
67 | CCCOC(=O)CC | – | inactive
68 | CC(C)C(=O)c1ccccc1 | – | inactive
69 | CC1=CC[C@@H](C(C)(C)O)CC1 | – | inactive
70 | CCCCCCCCOC(=O)c1ccc(O)cc1 | 11.1 µM (active) | –
71 | CC(C)CCOC(=O)CC(C)C | 100 µM (active) | –
72 | COc1ccccc1NC(=O)CC(C)=O | – | inactive
73 | C=COCC1CCC(COC=C)CC1 (configuration not stated) | – | inactive

What follows are molecules tested against human Thyroid Receptor alpha (THRa1), THRA (gene 7067) (UniProt P10827) (assay: ATG_THRa1_TRANS: Attagene TRANS-FACTORIAL HepG2 Assay for human Thyroid Receptor alpha (THRa1) (AID 2283014)).
In short: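 First, HepG2 cells receive multiple GAL4-UAS reporter units and the chimeric receptor. They are then dosed for 24 h, after which RNA is reverse-transcribed, amplified, labelled, HpaI-cut and sized by capillary electrophoresis; gain relative to DMSO is scored.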

Sequence of human Thyroid Receptor alpha (THRa1), THRA (gene 7067) (P10827 whole entry, looked up, the tested form may be a part): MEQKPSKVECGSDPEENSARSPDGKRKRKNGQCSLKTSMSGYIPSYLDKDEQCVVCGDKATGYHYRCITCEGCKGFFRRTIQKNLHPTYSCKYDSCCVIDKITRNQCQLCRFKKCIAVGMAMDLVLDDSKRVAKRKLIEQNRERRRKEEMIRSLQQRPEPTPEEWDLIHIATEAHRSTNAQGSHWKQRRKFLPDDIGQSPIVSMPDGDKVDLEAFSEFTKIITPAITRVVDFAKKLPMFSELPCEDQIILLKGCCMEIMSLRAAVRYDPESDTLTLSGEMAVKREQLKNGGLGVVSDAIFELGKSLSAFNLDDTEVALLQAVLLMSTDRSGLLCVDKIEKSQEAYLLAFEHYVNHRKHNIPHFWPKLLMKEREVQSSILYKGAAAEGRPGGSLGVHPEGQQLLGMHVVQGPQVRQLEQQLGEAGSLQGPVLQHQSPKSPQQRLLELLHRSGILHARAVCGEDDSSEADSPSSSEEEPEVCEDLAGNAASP

Row | SMILES | AC50 | outcome
74 | Cc1cc(O)c2c(c1)C(=O)c1cc(O)cc(O)c1C2=O | 12.6 µM (active) | –
75 | CC1=CC(C)C(C=O)C(C)C1 (configuration not stated) (tested in a mixture with another compound) | – | inactive
76 | C/C=C(\C)C(=O)OC/C=C(\C)CCC=C(C)C | – | inactive
77 | COc1cc(OC)c2ccc(=O)oc2c1 | – | inactive
78 | C=C1CC[C@H]2O[C@]2(C)CC[C@@H]2[C@@H]1CC2(C)C | – | inactive
79 | c1ccc(Cc2ccccc2)cc1 | – | inactive
80 | CCCCN(CCO)CCO | – | inactive
81 | C=C(C)C(N)=O | – | inactive
82 | CC/C=C\CCOC(=O)C(C)C | – | inactive
83 | CCCCOCCOCCO | – | inactive
84 | CC(=O)OCC=C(C)CCC=C(C)CCC=C(C)C | – | inactive
85 | CC1=CCC(C(C)(C)O)CC1 (configuration not stated) | – | inactive
86 | CC(C)N1C(=O)c2ccccc2C1=O | – | inactive
87 | CCCCN(CCCC)CCCCCCN(CCCC)CCCC | – | inactive
88 | O=S(=O)(O)c1cc(S(=O)(=O)O)c2c(N=Nc3ccccc3)c(O)ccc2c1 | – | inactive
89 | c1ccc(OCCOc2ccccc2)cc1 | – | inactive
90 | CC(C)COC(=O)c1ccccc1 | – | inactive
91 | O=C(OCc1ccccc1)c1ccccc1O | – | inactive
92 | OC[C@H]1O[C@@H](O[C@H]2[C@H](O)[C@@H](O)[C@H](O)O[C@@H]2CO)[C@H](O)[C@@H](O)[C@H]1O | – | inactive
93 | CCCOC(=O)CC | – | inactive
94 | CC1=CC[C@@H](C(C)(C)O)CC1 | – | inactive
95 | CC(C)CCOC(=O)CC(C)C | – | inactive
96 | CC1=CC[C@@H]2C[C@H]1C2(C)C | – | inactive
97 | C=COCC1CCC(COC=C)CC1 (configuration not stated) | – | inactive
